Compound activity from PubChem BioAssay.
NLRP3 yeast inh – NALP3 inflammasome inhibitors in reconstituted yeast, primary screen, luminescence, uHTS; inhibition, % at 10 µM; Yeast reconstituted NLRP3/ASC/caspase-1, beta-gal luminescence, 24 h; actives 0.39% (n = 330,000);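 active means inhibition of 50% or more; inactive means inhibition below 50%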;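 further: plate controls were induced DMSO wells for no effect and uninduced yeast grown without galactose for full effect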
tim10-1 inh – growth inhibitors of tim10-1 mutant yeast, primary screen, luminescence, uHTS; S. cerevisiae tim10-1 ts strain growth, BacTiter-Glo, 24 h; inhibition, % at 20 µM; actives 2.2% (n = 330,000);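 active means inhibition of at least 40%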;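 further: mutant grown at 25 °C; 0% = DMSO wells with yeast and 100% = wells holding no yeast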
tim23-1 inh – growth inhibitors of tim23-1 mutant yeast, primary screen, luminescence, uHTS; S. cerevisiae tim23-1 growth, BacTiter-Glo luminescence, 24 h; inhibition, % at 20 µM; actives 1.3% (n = 330,000);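 active means growth inhibition of the mutant yeast at or above 50%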;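 further: temperature-sensitive mutant grown at 25 °C; plate controls were DMSO-treated mutant yeast for no effect and medium wells lacking yeast for full effect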
PfHsp90 yeast 2 – growth inhibition of PfHsp90-expressing yeast, primary screen, antimalarial PfHsp90 inhibitor project, S. cerevisiae, BacTiter-Glo luminescence, single point, set 2; BacTiter-Glo ATP, 48 h; yeast lacking PDR1 and PDR3 efflux regulators; actives 0.32% (n = 310,000); inhibition, % at 9.4 µM;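 active means every replicate shows inhibition above about 80%, whatever the replicate mean, limit read from the data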;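 further: 0% = DMSO neutral controls and 100% = 20 µM radicicol positive controls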
TIM10 inh – growth inhibitors of isogenic TIM10 control yeast, primary screen, counter-screen for tim10-1 yeast inhibitor project, luminescence, uHTS; S. cerevisiae TIM10 strain growth, BacTiter-Glo luminescence, 24 h; inhibition, % at 10 µM; actives 1.4% (n = 330,000); AID 463195, 2010;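 active means inhibition of 40% or more at the single tested concentration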;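 further: wild-type TIM10 isogenic control strain grown at permissive 25 °C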
tim10-1 conf – growth inhibitors of tim10-1 mutant yeast, confirmation, single concentration, luminescence, S. cerevisiae. shares compounds with tim10-1 inh. S. cerevisiae tim10-1 ts strain growth, BacTiter-Glo, 24 h. inhibition, % at 20 µM. actives 56% (n = 7,400). AID 463213, 2010;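 active means inhibition of yeast growth at or above a set limit in either of two repeat tests at 20 µM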;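 further: tim10-1 mutant grown at permissive 25 °C to find synthetic lethal compounds; 0% = DMSO yeast wells and 100% = medium wells without yeast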
Numbers without * were called inactive; . = not tested or not shown; ! = not confirmed by another sample. This is a sample that favours compounds with a hit; in the whole collection about 3.7% have one here.

SMILES | NLRP3 yeast inh | tim10-1 inh | tim23-1 inh | PfHsp90 yeast 2 | TIM10 inh | tim10-1 conf
O=C(CSc1cccc[n+]1[O-])Nc1cc(Cl)ccc1[N+](=O)[O-] | 2 | -12 | 10 | 1 | -5 | .
COc1ccc(-c2nc(NC(C)=O)sc2-c2ccccc2)cc1 | 2 | 42* | 42 | -16 | 26 | 20
O=C(O)/C=C/c1ccc(S(=O)(=O)Nc2ccc(C(=O)NCC(=O)O)cc2)cc1 | 11 | 7 | 22 | . | 13 | .
Clc1nc(-c2ccccc2)cc(-c2ccccc2)n1 | 22 | 43* | 34 | -26 | 25 | 27
CC(=O)CSc1nnc(-c2ccc(S(=O)(=O)N3CCC(C)CC3)cc2)o1 | -2 | 42* | 29 | 6 | 29 | 24
Cc1cccc2c1N(CCOc1ccc(C(C)(C)C)cc1)C(=O)C2=O | 13 | 46* | 43 | -25 | 28 | 33*
O=C(CNC(=O)c1ccc(Cl)cc1Cl)OC1CCCCC1=O (stereo unspecified) | -6 | 12 | 9 | -9 | 4 | .
Cc1sc(NC(=O)C2C3CCC(O3)C2C(=O)O)nc1-c1ccc(CC(C)C)cc1 (stereo unspecified) | 16 | 41* | 27 | -9 | 19 | 13
Cc1ccccc1C(=O)c1c[nH]c(C(=O)NCCc2ccccn2)c1 | -2 | -3 | 10 | 1 | -17 | .
COc1cccc(NC(=S)Nc2cccc3ccccc23)c1 | 23 | 55* | 33 | -4 | 38 | 23
C/C(=N\NC(=O)CNC(=O)c1cccs1)c1ccc(Cl)c(Cl)c1 | 19 | 51* | 41 | -11 | 2 | -5
NS(=O)(=O)c1ccc(NC(=S)NCCc2ccccc2)cc1 | 15 | -1 | -1 | -5 | -5 | .
COc1cnc(-c2ccccn2)nc1Oc1cccc(C(F)(F)F)c1 | 29 | 44* | 38 | 0 | 21 | 22
COc1ccc(NC(=O)c2ccc(CN3CCN(c4ccccc4)CC3)cc2)cc1 | 19 | 14 | 16 | 9 | 6 | .
Cc1ccc(C)c(CSc2nnc([C@@H](N)C(C)C)o2)c1 | 6 | 45* | 35 | . | 19 | 49*
Cn1cc(C(=O)NCCN2CCN(c3cccc(Cl)c3)CC2)c2c3ccccc3n(C)c2c1=O | 15 | 46* | 26 | -47 | 13 | 14
CC[n+]1c(C)sc2c(C)cc(C)cc21 | 10 | 42* | 29 | 29 | 24 | 34*
Cc1cc(OCC(=O)N2CCc3ccccc3C2)c2c(-c3ccccc3)cc(=O)oc2c1 | 11 | 46* | 10 | -20 | 28 | 19
Cc1ccc(C)c(N2CCN(S(=O)(=O)c3ccc4c(c3)NC(=O)CS4)CC2)c1 | 18 | 46* | 39 | 21 | 12 | 10
Cc1ccc(-n2nnnc2SCC(=O)N2CCc3ccccc3C2)c(C)c1 | 50 | 44* | 42 | 13 | 6 | 32*
Cc1cc(NCCCn2ccnc2)n2nc(-c3ccc(Cl)cc3)cc2n1 | 12 | 23 | 24 | -35 | 13 | .
CCOC(=O)NC(=S)Nc1ccc(C(C)(C)C)cc1 | 25 | 24 | 47 | -13 | 28 | .
COc1cnc(-c2ccccn2)nc1Sc1ccc(Cl)cc1 | 40 | 43* | 36 | . | 38 | 30
CC(NC(=O)c1ccco1)C(c1cccs1)N1CCN(c2ccc(F)cc2)CC1 (stereo unspecified) | -4 | 47* | 34 | -6 | 5 | 18
COc1ccc(/C=N/n2c(=S)n(C)c3ccccc32)cc1OC | -7 | 43* | 41 | -6 | 37 | 30*
SMILES | NLRP3 yeast inh | tim10-1 inh | tim23-1 inh | PfHsp90 yeast 2 | TIM10 inh | tim10-1 conf
CC(=C\c1ccco1)/C=C(\C#N)C(=O)NCCc1c[nH]c2ccccc12 | 12 | 43* | 31 | 19 | 38 | 42*
N#Cc1c(NC(=S)NC(=O)Cc2cccs2)sc2c1CCCCC2 | 4 | 47* | 33 | . | 19 | 29
Cc1cc(C(=O)COc2ccccc2[N+](=O)[O-])c(C)n1C1CC1 | 3 | 44* | 23 | -40 | 21 | 27
CCCCn1c(N)c(N(CCOC)C(=O)c2ccc(C)c(S(=O)(=O)N3CCCCC3)c2)c(=O)[nH]c1=O | 7 | -13 | -1 | . | -7 | .
Cc1ccc(Cl)cc1NC(=O)COC(=O)C12CC3CC(CC(C3)C1)C2 | 9 | 47*! | 23 | -11 | 40 | 33*
COc1ccc(N2CC(C(=O)Nc3nc4ccc(OC)cc4s3)CC2=O)cc1 (stereo unspecified) | 15 | 33 | 34 | 4 | -5 | .
CCOc1ccccc1NC(=O)CCS(=O)(=O)c1ccc(Br)cc1 | 0 | 41* | 36 | 14 | 3 | 39*
CN(CCCNC(=O)c1cccn2c(=O)c3ccccc3nc12)Cc1ccccc1 | 9 | 20 | -1 | -23 | 18 | .
COC(=O)/C(=C1/Oc2ccc(C(C)(C)C)cc2S1)C(F)(F)F | -8 | 4 | 6 | 8 | -16 | .
Cn1nnnc1SCC(=O)N1CCc2ccccc2C1 | 20 | 12 | -5 | -22 | 10 | .
CSc1nnnc2ccccc12 | . | . | . | 6 | . | .
CC(=O)Nc1cc(C(F)(F)F)ccc1OCCOc1ccccc1 | 19 | 47* | 42 | -26 | 6 | 25
COc1ccc(-c2nnc(NC(=O)c3ccc(S(=O)(=O)N4CCc5ccccc5C4)cc3)o2)cc1 | 16 | 44* | 12 | -7 | 39 | 39*
COc1ccc(CN2CCNC(=O)C2CC(=O)NCc2cnn(C)c2)cc1OC (stereo unspecified) | 23 | 6 | -3 | . | -2 | .
COc1ccc(F)cc1S(=O)(=O)n1nnc2ccccc21 | -60 | 50* | 47 | 9 | 24 | 41*
CC(C)c1ccc(S(=O)(=O)Nc2ccc(N3CCOCC3)cc2)cc1 | 9 | 10 | 12 | -136 | 17 | .
CSc1ccccc1NC(=O)CSc1cccc[n+]1[O-] | 17 | -5 | -7 | . | 2 | .
Fc1ccc(-c2csc3ncnc(Nc4ccc(N5CCOCC5)cc4)c23)cc1 | 15 | 43* | 38 | . | 15 | 37*
CCN(CC(=O)Nc1c(F)cccc1F)C(=O)C1CC1 | 14 | 4 | 10 | 25 | 13 | .
Cc1nc(SC2CC(=O)N(c3ccccc3)C2=O)nc2c1CCCC2 (stereo unspecified) | -2 | 27 | 24 | 15 | 29 | .
COc1cccc(NC(=O)Nc2ccc3c(c2)OCO3)c1 | 10 | -25 | -5 | -20 | 8 | .
